Values joined by “and” are separate entries in the source; they are usually repeats but may differ in a detail not shown here. Equal values may be shown once. Records with an inconclusive call do not appear. Entries that show only a call come without a potency. Active and inactive are the calls of the source. The call rests on the fitted dose curve; in most records, active means well fitted cell-killing curve with a large enough effect; inconclusive means small, poorly fitted or top-dose-only effect, or effect the other way; inactive means no such curve, though single readings can be large or run the other way.
Potency means the concentration at half of the fitted maximal effect.

The assay can be described thus: Viability qHTS for spleen associated tyrosine kinase inhibitor (SYKi) naive MV4-11 cells (AID 1963823). Further: nearly all actives have a fitted effect of over 40% in size. As to conditions: MV4-11 AML viability, CellTiter-Glo luminescence, 72 h; series mostly up to 45 µM. The text has this:
Department of Medicine, Hematology/Oncology
University Hospital Frankfurt, Germany.
Trials have shown promising clinical activity of the selective SYK inhibitor entospletinib in patients with high expressing HOXA9/MEIS1 acute leukemias. As the development of resistance mechanisms is a common problem in the use of targeted drugs, we performed a chemical library screen to identify drug sensitivities in SYK inhibitor resistant AML cells. […] Glucocorticoids are potent immunosuppressants which work in part by inhibiting the transcription of cytokine genes.
Described herein is a viability screen to look for activity in the SYK inhibitor naive cell line against four NCATS compound libraries (MIPE 5.0, NPC, NPACT, and Kinase) totaling 11372 compounds. Active hits were reacquired for confirmation and further secondary assay testing.
SEQUENCE No. (e.g., 1, 2, 3, etc.); […] (e.g., Cells, Incubation, Reagent, etc.); VALUE; DESCRIPTION.
1; Media; 2uL; white, solid-bottom Corning assay plate.
2; Compounds; 23nL; Echo acoustic dispenser.
3; Cell; 5uL; 500 cells per well.
4: Incubation; 72hr; 37 C, 5% CO2, 95% humidity.
5; Reagent; 3uL; CellTiter-Glo reagent (Promega).
6; Incubation; 10min; room temperature.
7; Detection; Luminescence; ViewLux plate reader (PerkinElmer).
NOTES (numbers refer to Sequence numbers above
1. Quantitative high-throughput screening (qHTS) of small molecule compounds was conducted on naive SYKi MV4-11 cell line.
2. Twenty-three nanoliter of small molecule compounds were added to each assay plates using the Echo acoustic dispenser (Beckman Coulter).
3. Cells were seeded into the assay plates at a final density of 500 cells in 5uL of media per well using the Multi-drop Combi dispenser.
4. Plates were covered with stainless steel gasketed lids and incubated for 72 hours at standard cell culture conditions.
5. Viability was assessed by adding 3uL of CellTiter-Glo detection reagent (Promega).
6. Plates were covered with gasket lids and incubated for 10 minutes at room temperature.
7. Luminescence was measured on a ViewLux plate reader (PerkinElmer).
For `CCCCCN(CCCCC)C(=O)C(CCC(=O)O)NC(=O)c1ccc(Cl)c(Cl)c1` (stereo not given), the Potency result is “inactive”. For `CCn1cc(C(=O)O)c(=O)c2cc(F)c(N3CCNCC3)nc21`, the Potency was 0.0335 µM (active). With `O=C(O)CC(C(=O)O)n1c(O)c(C2=c3cc(Br)ccc3=NC2=O)sc1=S` (stereo not given) the entry was “inactive”; with `CC(C)C1NC(=O)C2CCCN2C1=O` (stereo not given), “inactive”. Then `Cc1cc(NS(=O)(=O)c2ccc(N)cc2)nc(C)n1`, with “inactive”; and `CCC1(O)CC2c3cc(OC)c(OC)cc3CCN2CC1CC(C)C` (stereo not given), with “inactive”; and `COc1c2cc(c(O)c1OC)-c1cc(ccc1O)CCC(O)CCCC2` (stereo not given), with 12.8 µM (active). Then `CC(=O)N1CCN(NC(=O)c2ccc(F)cc2)CC1`, with “inactive”; and `CCOC(=O)C1=C(C)NC2=C(C(=O)CC(C)(C)C2)C1c1ccc(-c2ccccc2)cc1` (stereo not given), with 23.5 µM (active). Regarding `CCCCOC(=O)NC(=O)C1c2ccccc2Oc2ccccc21`, the Potency result was “inactive”.

Turning to `COC(=O)C(Cc1ccc(OCCn2c(=O)sc3cc(C(=O)c4ccccc4)ccc32)cc1)C(=O)OC`, the Potency is 23.1 µM (active). In the case of `Cc1ccc(C(C)OC(=O)C2(C)CCC(C(=O)O)C2(C)C)cc1` (stereo not given), the Potency entry was “inactive”. Then `NC(N)=NC(=O)c1nc(Cl)c(N)nc1N`, with 5.39 µM (active) and 841 nM (active). As to `C[C@@H](c1ncncc1F)[C@](O)(Cn1cncn1)c1ccc(F)cc1F`, the Potency result was “inactive”. Then `O=C1Nc2cc(Cl)ccc2Oc2ccccc21`, with “inactive”; and `O=C(Cn1c2ccccc2c2nc3n(c(=O)c21)CCS3)N1CCCC1`, with “inactive”; and `CC(C)[N+](C)(C)CC(O)COc1cccc2ccccc12` (stereo not given), with “inactive”. Then `O=C(Nc1cc(C(F)(F)F)cc(C(F)(F)F)c1)c1cc(Cl)ccc1O`, with 651 nM (active) and 934 nM (active); and `C[C@@H](Nc1cc(NS(=O)(=O)N2CCC2)nc(SCc2cccc(F)c2F)n1)[C@@H](O)CO`, with “inactive”; and `CCCCN(CCCC)CCCOC(=O)c1ccc(N)cc1`, with “inactive”. Then `C[N+](C)(C)CC[N+]1(C)Cc2c(Cl)c(Cl)c(Cl)c(Cl)c2C1`, with “inactive”; and `C/C(=C\CO)CC/C=C(\C)C(=O)O[C@H]1[C@H](OC2OC=C(C(=O)O)C3CCC(C)(O)C23)O[C@H](CO)[C@@H](O)[C@@H]1O` (stereo not given in full), with “inactive”; and `Cc1c(C(=O)NCc2cccnc2)nn(-c2ccc(Cl)cc2Cl)c1-c1ccc(Cl)cc1`, with “inactive”. For the compound `Cc1cc(C(=O)N2CCN(c3cccc(Cl)c3)CC2)n(-c2ccccc2)n1`, the Potency was 1.46 µM (active). With `COc1ccc(C=Cc2cc(OC)c(OC)c(OC)c2)cc1NC(=O)[C@H](N)CO` the figure was 0.0332 µM (active); with `COc1cc2nccc(Oc3ccc(NC(=O)Nc4ccc(F)cc4F)c(F)c3)c2cc1OC`, 0.0231 µM (active); with `CC[C@@H](Nc1c(Nc2cccc(C(=O)N(C)C)c2O)c(=O)c1=O)c1ccc(C)o1`, “inactive”. For the compound `C[C@@H](NC(=O)c1ncnc(N)c1Cl)c1ncc(C(=O)Nc2cc(C(F)(F)F)c(Cl)cn2)s1`, the Potency is 9.2 µM (active).

In the case of `C=CC(C)(C)C12C=C(OC)C(=O)N3C(C(C)C)C(=O)NC31N(OC)c1ccccc12` (stereo not given), the Potency result was “inactive”.

Regarding `COC1OC(=O)C2=C1C1(C)CCCC(C)(C)C1CC2O` (stereo not given), the Potency entry was “inactive”. As to `COc1nc(C)cnc1NS(=O)(=O)c1cccnc1-c1ccc(-c2nnco2)cc1`, the Potency result was “inactive”. With `O=C(c1ccc2nccnc2c1)N1CCCCC1` the entry was “inactive”; with `C1CCC(C(CC2CCCCN2)C2CCCCC2)CC1` (stereo not given), 2.95 µM (active); with `CCC(=O)N1CCc2cc(OC)c(O)cc2C1`, “inactive”. With `c1cc(NCCc2c[nH]c3ccccc23)cc(Nc2ccncc2)c1` the figure was 0.58 µM (active); with `CC(=O)O[C@H]1[C@H](Oc2ccccc2COC(=O)C2(O)C=CCCC2=O)O[C@H](CO)[C@@H](O)[C@@H]1O` (stereo not given in full), “inactive”. Then `Cc1cccc(C)c1NC(=O)CN1CCCCCC1`, with “inactive”; and `O=C(O)c1cccnc1Nc1cccc(C(F)(F)F)c1`, with “inactive”. Turning to `Cc1cccc(C)c1NC(=O)CN(CC(=O)O)CC(=O)O`, the Potency entry was “inactive”. For `C[C@H]1C[C@H](O)c2ccsc2S1(=O)=O`, the Potency entry is “inactive”.
